# Results as given in PubChem BioAssay (EPA / NIEHS).
# Active and inactive are the calls of the source. How the source made its calls: active means hit-call score of the fitted dose curve at least 0.9, where 1 is the maximum; inactive means score below 0.9.
# Read-out: TIMP metallopeptidase inhibitor 1 (TIMP1), TIMP1 (gene 7076)
# Experiment: BSK_MyoF_TIMP1: BioMAP Diversity Plus: MyoF Assay for TIMP metallopeptidase inhibitor 1 (TIMP1) Biomarker Activity (AID 2284269)
# Conditions: primary human lung fibroblasts
# Experimental: BSK_MyoF is a cell-based, multiplexed-readout assay that uses lung fibroblasts, […], with measurements taken at 24 hours after chemical dosing in a microplate: 96-well plate.BSK_MyoF_TIMP1 is an assay component measured in the BSK_MyoF assay. It measures TIMP-1 antibody related to regulation of gene expression using ELISA technology.Data from the assay component BSK_MyoF_TIMP1 was analyzed at the endpoint, BSK_MyoF_TIMP1, in the positive analysis fitting direction relative to DMSO as the negative control and baseline of activity. Using a type of binding reporter, gain or loss-of-signal activity can be used to understand protein changes. To generalize the intended target to other relatable targets, this assay endpoint is annotated to the 'protease' intended target family, where the subfamily is 'matrix metalloproteinase'.
# The levels of cell surface (or secreted, indicated by the prefix "s") biomarker endpoints were measured by ELISA. Overt cytotoxicity to cells in confluent adherent cultures (all systems other than the BT system) was assessed by measuring total protein levels using sulforhodamine B (SRB) staining in parallel cultures at the time of biomarker measurements, indicated as SRB endpoints. For proliferation assays for adherent cell types, individual cell types are cultured at sub-confluence and relative cell numbers quantified by SRB staining at time points optimized for each system (48 h: 3C and CASM3C systems; 72 h: BT and HDF3CGF systems; 96 h: SAg system). SRB was performed by staining cells with 0.1% SRB after fixation with 10% TCA and reading wells at 560 nm.Viability and proliferation of PBMC (T cells) was quantified by Alamar Blue reduction for the SAg and BT systems. For PBMC viability (referred to as PBMC Cytotoxicity within the assay endpoint names), cells were plated (75,000/well in a 96-well plate) and then chemical samples added for 1 h before addition of activators, SEB and TSST-1 (20 ng/mL final concentration each). Cells were incubated for 90 h. Then, Alamar Blue (20 uL/well) (Invitrogen, Cat DAL1100) was added for 6 h, and the plates were read with a fluorescence microplate reader at 546/580 nm (excitation/emission). For PBMC proliferation, cells were plated and activated as above but incubated for only 16 h prior to addition of Alamar Blue. Plates were read after 6 h.
SMILES,AC50,outcome
CCCCN(CCCC)C(=O)N(CCCC)CCCC,9.42 µM (active),–
c1ccc(CCc2ccccc2)cc1,30.2 µM (active),–
CN(c1nccc(=O)[nH]1)C1CCN(c2nc3ccccc3n2Cc2ccc(F)cc2)CC1,–,inactive
COc1ccc(CCN2CCC(Nc3nc4ccccc4n3Cc3ccc(F)cc3)CC2)cc1,–,inactive
CCCCCCCCCCCCCCCC(=O)OC/C=C(C)/C=C/C=C(C)/C=C/C1=C(C)CCCC1(C)C,–,inactive
C1=CC2C3C=CC(C3)C2C1 (stereo not drawn),–,inactive
CC(C=O)Cc1ccc(C(C)(C)C)cc1 (stereo not drawn),–,inactive
COc1ccc(OC)c(N=Nc2c(O)ccc3ccccc23)c1,3.12 µM (active),–
COc1cc(Cl)c(OC)cc1N,–,inactive
c1ccc2cc(Nc3ccc(Nc4ccc5ccccc5c4)cc3)ccc2c1,–,inactive
C[C@@H]1CCN(C(=O)[C@H](CCCN=C(N)N)NS(=O)(=O)c2cccc3c2NC[C@H](C)C3)[C@@H](C(=O)O)C1,–,inactive
IC(I)I,–,inactive
CS(=O)(=O)c1ccc(C2=C(c3ccccc3)C(=O)OC2)cc1,–,inactive
CC(C)(C)CC(C)(C)c1ccc(OCCOCC[N+](C)(C)Cc2ccccc2)cc1,5 µM (active),–
CN(C)C(=S)SC(=S)N(C)C,–,inactive
CC(=O)Nc1ccc(C(=O)CCl)cc1,34.5 µM (active),–
Clc1cc(Cl)c(-c2c(Cl)c(Cl)cc(Cl)c2Cl)cc1Cl,–,inactive
c1ccc(Oc2ccccc2)cc1,–,inactive
CC=Cc1ccc(OCC)c(O)c1,–,inactive

SMILES,AC50,outcome
CCCCCC(C=O)=Cc1ccccc1,–,inactive
O=C1c2ccccc2C(=O)c2c(O)ccc(O)c21,–,inactive
CC1(C)C2=CCCC(C)(C)[C@]23CC[C@H]1C3,–,inactive
C=C(C)C(=O)OCCOCCOCCOC(=O)C(=C)C,–,inactive
C=C(C)C(=O)OCCOCCOCCOCCOC(=O)C(=C)C,–,inactive
CC(=O)C1(C)CC2=C(CCCC2(C)C)CC1C (stereo not drawn),20 µM (active),–
CCC(C)c1cc([N+](=O)[O-])cc([N+](=O)[O-])c1OC(=O)OC(C)C (stereo not drawn),13.6 µM (active),–
O=C1OC[C@H](Cc2cccc(O)c2)[C@H]1Cc1cccc(O)c1,–,inactive
CN(C)C(=O)Nc1ccc(Oc2ccc(Cl)cc2)cc1,–,inactive
C=C(C)C(=O)OCC(CC)(COC(=O)C(=C)C)COC(=O)C(=C)C,32.3 µM (active),–
Cc1cc(CCC(=O)OCCOCCOCCOC(=O)CCc2cc(C)c(O)c(C(C)(C)C)c2)cc(C(C)(C)C)c1O,–,inactive
CC(C)(N=C=O)c1cccc(C(C)(C)N=C=O)c1,–,inactive
CCN(CC)C(=O)N(CC)CC,–,inactive
CC(=O)c1c(C)c([N+](=O)[O-])c(C(C)(C)C)c([N+](=O)[O-])c1C,–,inactive
CSCCC=O,–,inactive
Oc1c(Cl)cc(Cl)c(Cl)c1Cc1c(O)c(Cl)cc(Cl)c1Cl,1.07 µM (active),–
CCCCOC(=O)CCCCCCCC(=O)OCCCC,–,inactive
O=C1OC2(c3ccccc31)c1ccc(O)c(Br)c1Oc1c2ccc(O)c1Br,–,inactive
C=C(C)[C@H]1CC=C(C)C(=O)C1,–,inactive
